{"source": "ChEMBL document CHEMBL4513154", "about": "“CO-ADD screening of Jain University (India) compounds”", "note": "Entries with a potency or affinity are not part of this list.", "data": [{"test_system": "Klebsiella pneumoniae", "settings": "Concentration 32 ug.mL-1; ASSAY_TEST Inhibition of Bacterial Growth; detection method Absorption (OD600); MEDIA CAMHB; plate type 384well; NBS; CORNING #3640; time 18 hr", "units": {"Inhibition": "%"}, "values": [{"smiles": "N#Cc1ccccc1-c1ccc(Cn2c(-c3cscn3)nc3ccccc32)cc1", "Inhibition": 13.6}, {"smiles": "Nc1nc(Nc2ccccc2)sc1-c1nc2ccccc2c(=O)n1-c1ccc(Cl)cc1", "Inhibition": -25.33}, {"smiles": "Nc1nc(Nc2ccccc2)sc1-c1nc2ccccc2c(=O)n1-c1ccccc1", "Inhibition": 11.02}, {"smiles": "CCc1ccc(Nc2nc(N)c(-c3nc4ccccc4c(=O)n3-c3ccc(Cl)cc3)s2)cc1", "Inhibition": 12.28}, {"smiles": "N=C(Nc1ccccc1)c1cscn1", "Inhibition": -2.19}, {"smiles": "Fc1cc(Cn2c(-c3cscn3)nc3c(Cl)cccc32)cc(C(F)(F)F)c1", "Inhibition": -0.75}]}, {"test_system": "Candida albicans", "settings": "32 ug/mL", "units": {"Inhibition": "%"}, "values": [{"smiles": "N#Cc1ccc(Cn2c(-c3cscn3)nc3c(Cl)cccc32)cc1", "Inhibition": 4.47}, {"smiles": "Nc1nc(Nc2ccc(Cl)cc2)sc1-c1nc2ccccc2c(=O)n1-c1ccccc1", "Inhibition": 3.78}, {"smiles": "Clc1cccc2c1nc(-c1cscn1)n2Cc1ccccc1", "Inhibition": 5.46}, {"smiles": "N=C(Nc1ccccc1Cl)c1cscn1", "Inhibition": 2.14}, {"smiles": "Cn1c(-c2cscn2)nc2cc(Cl)ccc21", "Inhibition": 0.35}, {"smiles": "CCc1ccc(Nc2nc(N)c(-c3nc4ccccc4c(=O)n3-c3ccc(CC)cc3)s2)cc1", "Inhibition": 3.1}, {"smiles": "CCc1ccc(Nc2nc(N)c(-c3nc4ccccc4c(=O)n3-c3ccccc3)s2)cc1", "Inhibition": 6}, {"smiles": "N#Cc1ccccc1-c1ccc(Cn2c(-c3cscn3)nc3cc(Cl)ccc32)cc1", "Inhibition": -1.51}, {"smiles": "CCc1ccc(-n2c(-c3sc(Nc4ccccc4)nc3N)nc3ccccc3c2=O)cc1", "Inhibition": 0.25}, {"smiles": "N#Cc1ccccc1-c1ccc(Cn2c(-c3cscn3)nc3c(Cl)cccc32)cc1", "Inhibition": 5.26}, {"smiles": "Cn1c(-c2cscn2)nc2c(Cl)cccc21", "Inhibition": 4.84}, {"smiles": "N#Cc1ccccc1-c1ccc(Cn2c(-c3cscn3)nc3ccc(Cl)cc32)cc1", "Inhibition": 1.5}, {"smiles": "O=[N+]([O-])c1ccc(Cn2c(-c3cscn3)nc3ccccc32)cc1", "Inhibition": 3.4}, {"smiles": "Clc1ccc2c(c1)nc(-c1cscn1)n2Cc1ccccc1", "Inhibition": 1.89}, {"smiles": "CC(C)c1ccc(Cn2c(-c3cscn3)nc3c(Cl)cccc32)cc1", "Inhibition": 2.25}, {"smiles": "Clc1ccc2nc(-c3cscn3)n(Cc3ccccc3)c2c1", "Inhibition": 0.38}, {"smiles": "Clc1cccc2[nH]c(-c3cscn3)nc12", "Inhibition": 15}, {"smiles": "N#Cc1ccccc1-c1ccc(Cn2c(-c3cscn3)nc3ccccc32)cc1", "Inhibition": 1.96}, {"smiles": "Nc1nc(Nc2ccccc2)sc1-c1nc2ccccc2c(=O)n1-c1ccc(Cl)cc1", "Inhibition": 3.54}, {"smiles": "Nc1nc(Nc2ccccc2)sc1-c1nc2ccccc2c(=O)n1-c1ccccc1", "Inhibition": 6.03}, {"smiles": "CCc1ccc(Nc2nc(N)c(-c3nc4ccccc4c(=O)n3-c3ccc(Cl)cc3)s2)cc1", "Inhibition": 0.52}, {"smiles": "N=C(Nc1ccccc1)c1cscn1", "Inhibition": 6.13}, {"smiles": "Fc1cc(Cn2c(-c3cscn3)nc3c(Cl)cccc32)cc(C(F)(F)F)c1", "Inhibition": 3.24}]}, {"test_system": "Cryptococcus neoformans", "settings": "Concentration 32 ug.mL-1; ASSAY_TEST Inhibition of Fungal Growth; detection method Resazurin; Absorption (OD600-OD570); plate type 384well; NBS; CORNING #3640", "units": {"Inhibition": "%"}, "values": [{"smiles": "N#Cc1ccc(Cn2c(-c3cscn3)nc3c(Cl)cccc32)cc1", "Inhibition": -42.41}, {"smiles": "Nc1nc(Nc2ccc(Cl)cc2)sc1-c1nc2ccccc2c(=O)n1-c1ccccc1", "Inhibition": -54.18}, {"smiles": "Clc1cccc2c1nc(-c1cscn1)n2Cc1ccccc1", "Inhibition": -32.31}, {"smiles": "N=C(Nc1ccccc1Cl)c1cscn1", "Inhibition": -8.23}, {"smiles": "Cn1c(-c2cscn2)nc2cc(Cl)ccc21", "Inhibition": -39.47}, {"smiles": "CCc1ccc(Nc2nc(N)c(-c3nc4ccccc4c(=O)n3-c3ccc(CC)cc3)s2)cc1", "Inhibition": -48.5}, {"smiles": "CCc1ccc(Nc2nc(N)c(-c3nc4ccccc4c(=O)n3-c3ccccc3)s2)cc1", "Inhibition": -53.41}, {"smiles": "N#Cc1ccccc1-c1ccc(Cn2c(-c3cscn3)nc3cc(Cl)ccc32)cc1", "Inhibition": -36.18}, {"smiles": "CCc1ccc(-n2c(-c3sc(Nc4ccccc4)nc3N)nc3ccccc3c2=O)cc1", "Inhibition": -54.61}, {"smiles": "N#Cc1ccccc1-c1ccc(Cn2c(-c3cscn3)nc3c(Cl)cccc32)cc1", "Inhibition": -8.16}, {"smiles": "Cn1c(-c2cscn2)nc2c(Cl)cccc21", "Inhibition": -43.05}, {"smiles": "N#Cc1ccccc1-c1ccc(Cn2c(-c3cscn3)nc3ccc(Cl)cc32)cc1", "Inhibition": -28.09}, {"smiles": "O=[N+]([O-])c1ccc(Cn2c(-c3cscn3)nc3ccccc32)cc1", "Inhibition": -41.75}, {"smiles": "Clc1ccc2c(c1)nc(-c1cscn1)n2Cc1ccccc1", "Inhibition": -24.56}, {"smiles": "CC(C)c1ccc(Cn2c(-c3cscn3)nc3c(Cl)cccc32)cc1", "Inhibition": -5.86}, {"smiles": "Clc1ccc2nc(-c3cscn3)n(Cc3ccccc3)c2c1", "Inhibition": -41.97}, {"smiles": "Clc1cccc2[nH]c(-c3cscn3)nc12", "Inhibition": -19.67}, {"smiles": "N#Cc1ccccc1-c1ccc(Cn2c(-c3cscn3)nc3ccccc32)cc1", "Inhibition": -25.26}, {"smiles": "Nc1nc(Nc2ccccc2)sc1-c1nc2ccccc2c(=O)n1-c1ccc(Cl)cc1", "Inhibition": -43.66}, {"smiles": "Nc1nc(Nc2ccccc2)sc1-c1nc2ccccc2c(=O)n1-c1ccccc1", "Inhibition": -28.85}, {"smiles": "CCc1ccc(Nc2nc(N)c(-c3nc4ccccc4c(=O)n3-c3ccc(Cl)cc3)s2)cc1", "Inhibition": -34.77}, {"smiles": "N=C(Nc1ccccc1)c1cscn1", "Inhibition": 4.1}, {"smiles": "Fc1cc(Cn2c(-c3cscn3)nc3c(Cl)cccc32)cc(C(F)(F)F)c1", "Inhibition": -8.45}]}]}
